According to PubChem BioAssay AID651845 (Broad Institute, 2012):
Entries with a potency or affinity are not part of this list. Records with an inconclusive call do not appear. The source made the active and inactive calls.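 Rule for the calls: active = every replicate test called active, with signal dropping and a potency found within twice the top tested dose; inconclusive = replicate test calls disagree with each other; inactive = all replicate tests inactive, including signal rising.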

Assay: Trypanosoma cruzi replication inhibitors in host cells – cell-based, plate reader, dry powder samples, dose response (AID 651845)

Compound | outcome
CNC[C@@H]1Oc2c(NC(=O)c3ccncc3)cccc2C(=O)N(C(C)C)C[C@H]1C | inactive
CC(C)N1C[C@H](C)[C@@H](CN(C)C(=O)OC(C)(C)C)Oc2c(C(=O)O)cccc2C1=O | inactive
